Here are results for 55 molecules from PubChem BioAssay AID1030 (National Center for Advancing Translational Sciences (NCATS), 2008).

Molecules are shown by their SMILES. Screen size: about 220,000 compounds; about 16,000 (7.3%) were called active. Not shown: some 25% with an inconclusive outcome. This is one part of a sample in which actives are shown more often than they occur. Calls come from the whole dose curve; as a rule, active = well fitted inhibition curve with a large enough effect (not every such curve was filed as active); inconclusive = small, poorly fitted or top-dose-only effect, or another doubt; inactive = no such curve, though single readings can be large or run the other way.
Potency is the fitted concentration of half-maximal effect.

The test deals with Aldehyde dehydrogenase 1A1 (Homo sapiens) (UniProt P00352). As to the kind of experiment: qHTS Assay for Inhibitors of Aldehyde Dehydrogenase 1 (ALDH1A1).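 For activity, negative = inhibition: plate controls were no enzyme wells and a reference inhibitor.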 The note with it: Purified ALDH1A1, NADH fluorescence, propionaldehyde substrate; series mostly up to 75.3 µM; activity, negative = inhibition: at the top concentration.
Sequence of Aldehyde dehydrogenase 1A1 (Homo sapiens) (P00352 whole entry, looked up): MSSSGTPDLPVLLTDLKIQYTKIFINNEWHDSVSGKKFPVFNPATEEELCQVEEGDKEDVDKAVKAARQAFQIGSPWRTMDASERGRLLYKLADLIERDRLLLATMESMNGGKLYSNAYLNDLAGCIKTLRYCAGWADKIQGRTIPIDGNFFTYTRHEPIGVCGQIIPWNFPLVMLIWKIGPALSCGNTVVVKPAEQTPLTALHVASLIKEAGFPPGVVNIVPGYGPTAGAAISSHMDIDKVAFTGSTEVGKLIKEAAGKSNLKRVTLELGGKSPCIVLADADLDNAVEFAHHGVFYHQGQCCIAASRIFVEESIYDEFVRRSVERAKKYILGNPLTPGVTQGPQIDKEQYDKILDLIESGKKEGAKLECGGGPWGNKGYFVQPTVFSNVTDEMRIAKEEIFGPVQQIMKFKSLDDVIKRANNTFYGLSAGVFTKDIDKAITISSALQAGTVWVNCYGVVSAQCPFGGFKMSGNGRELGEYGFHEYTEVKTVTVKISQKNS
`Cn1nnnc1SCc1cc(=O)[nH]c2ccccc12`: the “activity, negative = inhibition” value was -5.31% (inactive).
As for `N=C1C(c2nc3ccccc3[nH]2)=C(O)CN1NC(=O)c1c[nH]c2ccccc12`, the “activity, negative = inhibition” value was 8.77% (inactive).
Same read-out and setting: as for `Cc1nccc(-c2ccc(-n3c(C)ccc3C)cc2)n1`, the figure is -3.39% (inactive).
As to `O=[N+]([O-])c1c(NCCO)cc(Sc2nc3ccccc3s2)c2nonc12`, the Potency was 8.91 µM (active).
The same measure, in the same setting: as for `CN1CC(c2ccccc2)C2(COc3ccccc3C2=O)C12C(=O)Nc1ccccc12` (stereo not given), the figure is 7.94 µM (active).
Turning to `CCNC(=S)N1CCN(C(=O)c2ccco2)CC1`, the “activity, negative = inhibition” value was 8.19% (inactive).
Take `Cc1cccc(NC(=O)Nc2nnc(-c3ccccc3)o2)c1`: the “activity, negative = inhibition” value was 6.3% (inactive).
Regarding `COc1ccccc1N1CCN(CC(=O)NCCc2ccc(S(N)(=O)=O)cc2)CC1`, the “activity, negative = inhibition” value was 5.14% (inactive).
For the molecule `S=C(Nc1ccc2c(c1)OCO2)N1CCCC1`, the “activity, negative = inhibition” value was -14.8% (inactive).
On the same count and under the same terms, under `N#Cc1cccc(CS(=O)(=O)c2nnnn2-c2cc(C(F)(F)F)cc(C(F)(F)F)c2)c1` stands 3.86% (inactive); under `COc1ccc(NC(=O)N2CCCC(c3nc(-c4ccc(F)cc4)no3)C2)cc1` (stereo not given), -1.81% (inactive).
With `COc1ccc([C@H]2[C@H](C(C)=O)N3N=Cc4ccccc4C3C23C(=O)OC(C)(C)OC3=O)cc1` (stereo not given in full), the Potency was 10 µM (active).
On to `Cc1c(NC(=S)NCc2ccc(F)cc2)cccc1[N+](=O)[O-]`, for which the Potency is 31.6 µM (active).
Same read-out and setting: under `O=C1CCCC(O)=C1N=Nc1ccc2ncsc2c1` stands 25.1 µM (active).
Regarding `CCCCNCc1ccc(SC)cc1`, the “activity, negative = inhibition” value is -1.19% (inactive).
Still for that read-out and setting: under `C=CCn1c(SCC(=O)/C(C#N)=C(\C)N)nc2sc(C)c(C)c2c1=O` stands -5.93% (inactive); under `C=CCn1c(CC(=O)Nc2cccc(OC)c2)nnc1SCC(=O)NC1CCCCC1`, -4.3% (inactive).
Turning to `CSc1nc2sc3c(c2c(=O)[nH]1)CCc1ccccc1-3`, the “activity, negative = inhibition” value was 11.5% (inactive).
As to `O=C(CN(CC1CCCO1)C(=O)CNS(=O)(=O)c1ccc(F)cc1)NCc1ccco1` (stereo not given), the “activity, negative = inhibition” value is 4.66% (inactive).
The same measure, in the same setting: under `Cc1ccc(S(=O)(=O)Cc2cc(-c3ccc(Cl)cc3)no2)cc1` stands -5.52% (inactive); under `CCCCCCCC[C@@H](O)/C=C/C=C/C=C\[C@@H](O)CCCC(=O)O`, 12.3% (inactive).
On the same count and under the same terms, under `S=c1[nH]nc(-c2cccnc2)n1/N=C/C(Cl)=C\c1ccccc1` stands 2.03% (inactive); under `CCOc1ccc(NC(=O)CC2NCCNC2=O)cc1` (stereo not given), 9.3% (inactive).
Same read-out and setting: as for `C/C(=N/OC(=O)c1c(-c2c(F)cccc2Cl)noc1C)c1cnccn1`, the figure is -4.17% (inactive); as for `Cc1cc(N2CCN(C)CC2)nc2ccc(NC(=S)N3CCOCC3)cc12`, 0.325% (inactive).
Turning to `Cc1ccc(CNC(=O)CCNS(=O)(=O)c2ccc(Br)s2)cc1`, the “activity, negative = inhibition” value was -6.51% (inactive).
Same read-out and setting: under `O=C(NCCCN1CCOCC1)c1ccc([N+](=O)[O-])cc1[N+](=O)[O-]` stands 2.46% (inactive).
As to `O=Cc1c(Cl)cccc1Cl`, the Potency was 14.1 µM (active).
As for `COc1ccc2c(CN3CCN(S(=O)(=O)c4cccs4)CC3)cc(=O)oc2c1`, the Potency was 14.1 µM (active).
For the molecule `CCOC(=O)c1ccc(NC(=S)N2CCCC2)cc1`, the “activity, negative = inhibition” value is -15.1% (inactive).
On to `Cc1n[nH]c(=S)n1/N=C/c1ccc(Br)o1`, for which the “activity, negative = inhibition” value is 5.13% (inactive).
`COC(=O)c1sc(=S)n(-c2ccccc2)c1N`: the Potency is 7.08 µM (active).
Regarding `Cc1ccc(Cl)c(NC(=O)CN2CCN(C=O)CC2)c1`, the “activity, negative = inhibition” value is 6.92% (inactive).
Still for that read-out and setting: under `O=C(COC(=O)CNC(=O)c1ccco1)Nc1ccc(F)cc1` stands 5.83% (inactive); under `Cc1cccc(NC(=O)c2ccc(OCC(=O)NCc3ccccc3)cc2)c1C`, 2.27% (inactive).
On to `CCN(CC)CCNC(=O)c1ccc(NC(=O)c2c(F)cccc2Cl)cc1`, for which the “activity, negative = inhibition” value is -2.52% (inactive).
Same read-out and setting: under `CCc1c(SCCC(=O)O)nc2ccccc2c1C` stands -7.58% (inactive); under `CC(C)c1csc(CN2CCC(CO)(Cc3ccccc3)CC2)n1`, 15% (inactive).
On to `O=[n+]1c2c(n([O-])c3cc(Br)ccc31)CCC2`, for which the Potency is 31.6 µM (active).
As to `CCN(C(=O)CSc1ncn[nH]1)c1cccc2ccccc12`, the Potency is 25.1 µM (active).
Consider `CC/C=C/C/C=C/C/C=C/CCCCCCCC(=O)OCC`, for which the Potency is 1.12 µM (active).
In the case of `Cc1ccc(NC(=O)C(=O)NCC2CCN(C(=O)c3cccc([N+](=O)[O-])c3)CC2)cc1`, the “activity, negative = inhibition” value was 1.36% (inactive).
Still for that read-out and setting: under `O=C(NCC(O)c1ccc([N+](=O)[O-])cc1)C1CCCCC1` (stereo not given) stands 5.34% (inactive); under `CCOC(=O)c1cnc(SCc2nc(N)nc(Nc3ccc(OC)cc3)n2)nc1N`, 8.96% (inactive); under `COc1ccccc1C1CCN(c2ccc([N+](=O)[O-])cn2)CC1`, -3.06% (inactive).
As for `c1ccc(CSc2nnc(-c3ccco3)c(-c3ccco3)n2)cc1`, the Potency was 2.82 µM (active).
Consider `CC1(C)Cc2cccc(OCC(N)=O)c2O1`, for which the “activity, negative = inhibition” value was 14.2% (inactive).
`CCn1c(CNc2ccc(OC)cc2)nnc1SCC(=O)c1ccc(OC)cc1`: the Potency was 0.199 µM (active).
Take `COc1ccc(NC(=O)/C(Cl)=C(/Cl)S(=O)Cc2ccc(C)cc2)cn1` (stereo not given): the Potency is 5.01 µM (active).
Regarding `CCC(C)(C)n1nnnc1C(c1cccs1)N1CCN(Cc2ccccc2)CC1` (stereo not given), the “activity, negative = inhibition” value is -3.94% (inactive).
Same read-out and setting: as for `O=C(c1ccc(S(=O)(=O)c2ccccc2)cc1)N1CCCCCC1`, the figure is -9.72% (inactive).
For the molecule `CCOC(=O)CNc1nc(Cl)nc(Nc2ccccc2)n1`, the “activity, negative = inhibition” value is 2.86% (inactive).
On the same count and under the same terms, under `Cc1csc(SCC(=O)Nc2sccc2C#N)n1` stands -1.71% (inactive).
As for `COCc1cc(=O)[nH]c(-c2ccc(C(F)(F)F)cc2)n1`, the “activity, negative = inhibition” value is 0.201% (inactive).
On the same count and under the same terms, under `Cc1ccccc1OC(=O)Cn1c(C(F)(F)F)nc2ccccc21` stands -0.417% (inactive).
